For 14 compounds, growth inhibition results are on record in PubChem BioAssay (NCI).

This is part of a sample that, as a whole, favours compounds with a hit. Of some 79,000 tested, about 15% had one in any assay. Values without a mark were called inactive. Active and inactive are the calls of the source. Rule as the data show it: active = growth inhibition above about 70%; inactive = the rest.

This test can be described thus: NCI Yeast Anticancer Drug Screen. Data for the bub3 strain (AID 167). Conditions: S. cerevisiae bub3 mutant strain, hits give high values. As to the method:
Growth inhibition of yeast strains with defined genetic alterations is measured as a screen for potential anti-cancer activity. Selected strains with alterations in DNA damage repair or cell cycle control were exposed to compounds and growth inhibition was measured relative to vehicle treated controls. The strain used in this assay is bub3

Setting [1] is: at 5.0 µM (retest, dose inferred, filed as 0.5).
[2] abbreviates: at 50.0 µM (retest, dose inferred, filed as 5.0).

As for `c1cc[c]([Sn]([S]c2cccc3cccnc23)([S]c2cccc3cccnc23)[c]2ccccc2)cc1`, the growth inhibition by setting is: under setting [1], 98% (active); under setting [2], 99% (active); (at 50.0 µM) 95.9% (active).
The matching figures for `COc1ccc([C@H]2c3cc4c(cc3OC(O)(CO)[C@H]2C(=O)O)OCO4)c(OC)c1` (some centres not stated) (tested in a mixture with another compound): -5%, 76% (active) and 54.5%.
The matching figures for `CC(C)(C)CC(C)(C)c1ccc(O)c(O)c1`: 86% (active), 98% (active) and 93.3% (active).
The matching figures for `Nc1nc2nc(I)[nH]c2c(=O)[nH]1`: -7%, 3% and 31.6%.
For `COc1ccc(OC)c(N=Nc2c(C)[nH]n(C(N)=S)c2=O)c1`, the growth inhibition by setting is: under setting [1], -14%; under setting [2], 26%; (at 50.0 µM) 42.1%.
The matching figures for `CCCCC(CCc1ccccc1)(C(=O)O)c1ccccc1` (configuration not stated): 72% (active), 99% (active) and 99.5% (active).
The matching figures for `Cc1c[n+](=O)c2ccccc2n1[O-]`: 13%, -11% and -10.6%.
The matching figures for `CC(C(O)c1ccccc1)C(O)(C(F)(F)F)C(F)(F)F` (configuration not stated): -2%, -7% and -19.6%.
For `Cc1cc(SC#N)cc(C)c1O`, the growth inhibition under setting [1] was -4%, the growth inhibition under setting [2] is 63% and the growth inhibition (at 50.0 µM) is 78.9% (active).
The matching figures for `CCCC(=O)Oc1ccc(-c2ccccc2Br)cc1`: 18%, 74% (active) and 92.7% (active).
As for `CC1(C)CC([P+](c2ccccc2)(c2ccccc2)c2ccccc2)=NN1`, the growth inhibition under setting [1] is 71% (active), the growth inhibition under setting [2] is 91% (active) and the growth inhibition (at 50.0 µM) is 83.5% (active).
Regarding `Nc1nc(-c2ccccc2)c(-c2ccccc2)c(-c2nc(N)nc(-c3ccccc3)c2-c2ccccc2)n1`, the growth inhibition is -1% under setting [1], -9% under setting [2] and -17.1% (at 50.0 µM).
The matching figures for `CCCNC(=O)OCc1ccc(NCCN(CC)CC)c2c(=O)c3ccccc3sc12`: 14%, 10% and -31.1%.
The matching figures for `CCC[CH2][Sn]1([CH2]CCC)[O]C(=O)CN=Cc2c(ccc3ccccc23)[O]1`: 53%, 53% and 92.6% (active).
